# Laboratory results taken from the supplement of paper PMC10498489.
# In all, about 2,300 compounds went through this assay and about 330 (14%) showed activity.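 Rule for the calls: active = median modified Z-score above 1.96; inactive = 1.96 or below.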 Not all results are given here.
# System: HepG2 Srxn1-GFP reporter cells (+30 nM CDDO-Me)
# Assay: Srxn1-GFP intensity median modified Z-score relative to plate median; higher = stronger NRF2 / oxidative stress reporter activation, active = hit call of the paper
# Settings: 10 µM; exposure time: 24h
# Procedure, shortened: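 Per-cell cytoplasmic GFP was measured on confocal images of formaldehyde-fixed, Hoechst-stained HepG2 Srxn1-GFP BAC reporter cells, excluding images with fewer than 100 cells. Before this, the cells (20,000 per well, 96-well plates) were co-exposed for 24 h to compound at 10 μM and an NRF2 activator at 30 nM with ≤0.1% DMSO, in three replicate plates. Each value is the median over replicates of the per-plate modified Z-score of GFP intensity. That score was scaled with 1.4826 × median absolute deviation.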
row,Structure (SMILES),Srxn1-GFP intensity median modified Z-score
1,CC1=NCCc2c1[nH]c1cc(O)ccc21 [euspeclibcmpd2357],7.71 (active)
2,COc1ccc2c3c([nH]c2c1)C(C)=NCC3 [euspeclibcmpd2276],66 (active)
3,Cl[C@H]1[C@H](Cl)[C@@H](Cl)[C@@H](Cl)[C@H](Cl)[C@H]1Cl [euspeclibcmpd969],0.0503 (inactive)
4,CC1C(=O)O[C@@H]2O[C@]3(C)CC[C@H]4[C@H](C)CC[C@@H]1[C@@]24OO3 (some centres not stated) [euspeclibcmpd1110],0.987 (inactive)
5,CC(=O)O[C@@H]1C2CC[C@@H]3C1(C[C@@H](O)[C@@]1(O)[C@@H](C[C@H](O)C1(C)C)[C@]3(C)O)C[C@@]2(C)O (some centres not stated) [euspeclibcmpd2325],-0.506 (inactive)
6,CC(C)(C#N)O[C@@H]1O[C@H](CO)[C@@H](O)[C@H](O)[C@H]1O [euspeclibcmpd1356],0.0487 (inactive)
7,CC1C[C@H](C)C[C@H]([C@H](O)CC2CC(=O)NC(=O)C2)C1=O (some centres not stated) [euspeclibcmpd437],-0.201 (inactive)
8,C=C[C@H]1C[N@]2CC[C@H]1C[C@@H]2[C@H](O)c1ccnc2ccccc12 [euspeclibcmpd2140],0.321 (inactive)
9,Cc1nc(=N)c(CNC(=O)N(CCCl)N=O)c[nH]1 [euspeclibcmpd1167],-0.0324 (inactive)
10,N=C(N)NN [euspeclibcmpd930],-0.0849 (inactive)
11,CC[C@H]1CN2CCc3cc(OC)c(OC)cc3C2C[C@@H]1CC1NCCc2cc(OC)c(OC)cc21 (some centres not stated) [euspeclibcmpd109],-1.21 (inactive)
12,CCC(CO)NC(=O)C1=CC2c3cccc4[nH]cc(c34)CC2N(C)C1 (configuration not stated) [euspeclibcmpd1928],-0.0083 (inactive)
13,CC(C)CC1C(=O)N2CCC[C@H]2[C@@]2(O)O[C@](NC(=O)C3=CC4c5cccc6[nH]c(Br)c(c56)CC4N(C)C3)(C(C)C)C(=O)N12 (some centres not stated) [euspeclibcmpd39],23.2 (active)
14,CN1CC(C(=O)N[C@]2(C)O[C@@]3(O)C4CCCN4C(=O)C(Cc4ccccc4)N3C2=O)=CC2c3cccc4[nH]cc(c34)CC21 (some centres not stated) [euspeclibcmpd823],113 (active)
15,CC(CO)NC(=O)C1=CC2c3cccc4[nH]cc(c34)CC2N(C)C1 (configuration not stated) [euspeclibcmpd113],0.556 (inactive)
16,CC[C@@H](CO)NC(=O)C1=CC2c3cccc4c3c(cn4C)C[C@H]2N(C)C1 (some centres not stated) [euspeclibcmpd522],-0.363 (inactive)
17,CN1CC(C(=O)N[C@]2(C)O[C@@]3(O)[C@@H]4CCCN4C(=O)C(Cc4ccccc4)N3C2=O)C[C@@H]2c3cccc4[nH]cc(c34)C[C@H]21 (some centres not stated) [euspeclibcmpd97],-0.0377 (inactive)
18,CC(NC(C)(C)C)C(=O)c1cccc(Cl)c1 (configuration not stated) [euspeclibcmpd657],-0.376 (inactive)
19,CC(=O)Oc1ccc(/C=C/c2cc(OC(C)=O)cc(OC(C)=O)c2)cc1 [euspeclibcmpd1618],1.59 (inactive)
20,CC(=O)NC1CCSC1=O (configuration not stated) [euspeclibcmpd1125],0.231 (inactive)
21,CCOP(=S)(OCC)Oc1cc(C)nc(C(C)C)n1 [euspeclibcmpd706],-0.234 (inactive)

row,Structure (SMILES),Srxn1-GFP intensity median modified Z-score
1,C=CCc1cc(OC)c2c(c1OC)OCO2 [euspeclibcmpd1480],-0.404 (inactive)
2,N=c1cc[nH]cc1 [euspeclibcmpd895],-0.471 (inactive)
3,Cc1cc(C(C#N)c2ccc(Cl)cc2)c(Cl)cc1NC(=O)c1cc(I)cc(I)c1O (configuration not stated) [euspeclibcmpd694],9.76 (active)
4,CN(C)C1C(=O)C(C(N)=O)C(=O)[C@@]2(O)C(=O)C3C(=O)c4c(O)cccc4[C@@](C)(O)[C@H]3[C@H](O)[C@@H]12 (some centres not stated) [euspeclibcmpd225],-0.444 (inactive)
5,CC(=O)O[C@@H]1CC[C@]2(C)C3CC[C@]4(C)C(=O)CCC4C3CC[C@H]2C1 (some centres not stated) [euspeclibcmpd1810],0.269 (inactive)
6,Cc1nc(=O)c(C[n+]2csc(CCO)c2C)c[nH]1 [euspeclibcmpd1800],0.155 (inactive)
7,CCCCCC1C(=O)O[C@H](C)C(NC(=O)c2cccc(NC=O)c2O)C(=O)O[C@@H](C)[C@@H]1OC(=O)CC(C)C (some centres not stated) [euspeclibcmpd1446],39.4 (active)
8,C[C@]12C=CC(=O)CC1=CCC1C2CC[C@]2(C)C(=O)CCC12 (some centres not stated) [euspeclibcmpd1581],-0.0301 (inactive)
9,N#CC(=Cc1ccc(O)cc1)C(=O)O [euspeclibcmpd1768],-0.146 (inactive)
10,CC[C@H](c1cccc(O)c1)[C@@H](C)CN(C)C [euspeclibcmpd2238],-0.41 (inactive)
11,O=C1C(Cl)=C(Cl)C(=O)C(Cl)=C1Cl [euspeclibcmpd1739],25.8 (active)
12,C=CCN=C=S [euspeclibcmpd920],0.0414 (inactive)
13,Cc1ccc(/N=C/N(C)/C=N/c2ccc(C)cc2C)c(C)c1 [euspeclibcmpd739],0.115 (inactive)
14,CC1=C2CCC3C(CC[C@]4(C)C(=O)CCC34)[C@@]2(C)CCC1=O (some centres not stated) [euspeclibcmpd1163],-0.15 (inactive)
15,CN[C@@H]1[C@@H](O)C(OC2[C@@H](N)C[C@@H](N)[C@H](O[C@H]3O[C@H](C(C)O)[C@@H](O)[C@H](O)[C@H]3N)[C@H]2O)OC[C@]1(C)O (some centres not stated) [euspeclibcmpd1437],-0.354 (inactive)
16,COc1cc([C@@H]2c3cc4c(cc3[C@H](O)[C@H]3COC(=O)C23)OCO4)cc(OC)c1OC (some centres not stated) [euspeclibcmpd2203],11.5 (active)
17,COc1cc([C@@H]2c3cc4c(cc3[C@H](O)[C@H]3COC(=O)C23)OCO4)cc(OC)c1OC (some centres not stated) [euspeclibcmpd2060],27.1 (active)
18,COc1ccc2c(c1OC)C(=O)O[C@@H]2[C@H]1c2cc3c(cc2CCN1C)OCO3 [euspeclibcmpd2270],0.619 (inactive)
19,CN1CCc2cc3c(cc2C1O)OCO3 (configuration not stated) [euspeclibcmpd1021],0.455 (inactive)
20,COc1cc([C@@H]2c3cc4c(cc3[C@H](OC(C)=O)[C@H]3COC(=O)C23)OCO4)cc(OC)c1OC (some centres not stated) [euspeclibcmpd2106],13.1 (active)
21,NCc1cccnc1 [euspeclibcmpd1239],-0.224 (inactive)
